Some test systems named below: NCI-H23 lung; NCI-H226 lung; HOP-62 NSCLC; NCI-H460 lung; HOP-92 NSCLC; NCI-H522 lung; A549/ATCC NSCLC; 786-0 renal; COLO 205 colon; DU-145 prostate; K-562 leukemia; MALME-3M melanoma; MDA-MB-231 breast; RXF 393 renal; SF-268 CNS; SF-295 CNS; SF-539 CNS; UACC-257 melanoma; M14 melanoma; NCI-H322M lung.
Common to all, as to assay: NCI-60 one-dose screen, 48 h (100 = growth as untreated, 0 = no growth, -100 = all killed)
Common to all, as to conditions: 10 µM unless noted

The panel holds about 83,000 compounds, 20% with a hit somewhere; the sample as a whole holds those more often.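 Growth was measured after 48 h exposure to one concentration of compound in 96-well plates. Values under 10 count as active.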 A number with no mark means an inactive call. Calls of active or inactive are those of the source.

For the compound `O=[N+]([O-])c1cccc(-c2nc3sccn3c2-c2ccnc(NCCCNS(=O)(=O)c3ccc(Cl)cc3)n2)c1`, the growth in the assay with NCI-H23 lung was 42.8%; in the assay with NCI-H226 lung, 44.2%; in the assay on HOP-62 NSCLC it was 84%; in the assay with NCI-H460 lung, 57.4%; in the assay with HOP-92 NSCLC, 67.2%; in the assay with NCI-H522 lung, 28.4%. Moreover, the growth in the assay with A549/ATCC NSCLC is 43.1%; with 786-0 renal, 78.7%; in the assay on COLO 205 colon it was 49.2%; in the assay on DU-145 prostate, 64.2%; in the assay with K-562 leukemia, 26.6%; with MALME-3M melanoma it was 62.8%. In addition, the growth in the assay on MDA-MB-231 breast was 70.8%; in the assay with RXF 393 renal, 77.9%; in the assay with SF-268 CNS, 69.7%; in the assay on SF-295 CNS it was 37.2%; in the assay with SF-539 CNS, 84.9%; in the assay with UACC-257 melanoma, 47.7%. In the assay with M14 melanoma, the growth is 47%.

With `COc1cc(Nc2ncccc2C(=O)NCc2cn(Cc3cccc(Oc4ccccc4)c3)nn2)cc(OC)c1`, the growth was 66.2% with NCI-H23 lung; 91.7% in the assay on NCI-H226 lung; 56.6% in the assay with HOP-62 NSCLC; 20.2% in the assay with NCI-H460 lung; 108% in the assay on HOP-92 NSCLC; 5.73% (active) in the assay with NCI-H522 lung. In addition, the growth with A549/ATCC NSCLC was 38.6%; in the assay with 786-0 renal, 51%; in the assay with COLO 205 colon, 38.3%; with DU-145 prostate, 68.9%; with MALME-3M melanoma, 56.1%; in the assay with MDA-MB-231 breast, 26.3%. Also, the growth in the assay with RXF 393 renal was 64.2%; in the assay with SF-268 CNS, 47.2%; with SF-295 CNS it was 28.3%; in the assay with SF-539 CNS, 38.5%; with UACC-257 melanoma, 74%; in the assay with M14 melanoma it was 31.2%.

In the case of `CCOC(=O)c1cn2c3c(cccc3c1=O)C(=O)/C(=C/c1cccc(Cl)c1Cl)C2`, the growth is 93% with NCI-H23 lung; 83% in the assay on NCI-H226 lung; 97.4% in the assay on NCI-H322M lung; 81.8% with HOP-62 NSCLC; 73.1% in the assay with NCI-H522 lung; 98.2% in the assay with A549/ATCC NSCLC. For the same compound, the growth with 786-0 renal is 90.6%; with COLO 205 colon, 117%; in the assay on DU-145 prostate, 106%; in the assay with K-562 leukemia it was 91%; in the assay with MALME-3M melanoma, 116%; with MDA-MB-231 breast, 89.5%. Also, the growth in the assay with RXF 393 renal was 87%; with SF-268 CNS, 87.9%; with SF-295 CNS it was 95.8%; in the assay on SF-539 CNS, 101%; in the assay with UACC-257 melanoma, 87.5%; in the assay on M14 melanoma, 98.7%.

For `N#Cc1ccc(N2Cc3ccccc3OC3=C2C(=O)c2c(O)ccc(O)c2C3=O)cc1`, the growth in the assay with NCI-H23 lung is 14.2%; in the assay on NCI-H226 lung it was 10.4%; in the assay on HOP-62 NSCLC, 16%; in the assay with NCI-H460 lung, 46.9%; in the assay on HOP-92 NSCLC, -66.2% (active); with NCI-H522 lung it was -75.6% (active). In addition, the growth in the assay on A549/ATCC NSCLC was 72.9%; in the assay on 786-0 renal, -42.9% (active); in the assay with COLO 205 colon, -69.3% (active); in the assay with DU-145 prostate, -91.8% (active); with MALME-3M melanoma it was -56.4% (active); with MDA-MB-231 breast, -8.93% (active). Moreover, the growth in the assay with RXF 393 renal was -50.5% (active); in the assay on SF-268 CNS it was 7.68% (active); in the assay on SF-539 CNS, -17.5% (active); in the assay with M14 melanoma, -41.9% (active).

In the case of `CC(C)(C)n1cc(-c2ccnc(NCCCNS(=O)(=O)c3ccc(Br)cc3)c2)c(-c2cccc(O)c2)n1`, the growth with NCI-H23 lung was 47.1%; with NCI-H226 lung, 40.4%; in the assay with HOP-62 NSCLC, 46.8%; with NCI-H460 lung, -21.2% (active); in the assay on HOP-92 NSCLC, 48.4%; with NCI-H522 lung, 13.5%. The growth in the assay on A549/ATCC NSCLC is 24.1%; in the assay on 786-0 renal, -2.1% (active); in the assay on COLO 205 colon, -62.6% (active); in the assay on DU-145 prostate, 43%; with K-562 leukemia it was -10.9% (active); with MALME-3M melanoma it was -2.04% (active). Moreover, the growth with MDA-MB-231 breast was 8.91% (active); in the assay on RXF 393 renal, 20.8%; with SF-268 CNS, 31.1%; in the assay with SF-295 CNS, 12%; with SF-539 CNS it was 15.7%; in the assay on UACC-257 melanoma, 9.16% (active). Also, the growth in the assay with M14 melanoma is 5.23% (active).

In the case of `COc1ccc(C(=O)c2cc(OC)c(OC)c(OC)c2OC)cc1O`, the growth is 44.2% in the assay with NCI-H23 lung; 86.8% in the assay with NCI-H226 lung; 42% with HOP-62 NSCLC; 13.7% with NCI-H460 lung; 60.4% in the assay with HOP-92 NSCLC; -0.0983% (active) in the assay on NCI-H522 lung. Also, the growth in the assay on A549/ATCC NSCLC is 50.6%; in the assay on 786-0 renal, 51%; in the assay on COLO 205 colon, 86%; in the assay on DU-145 prostate, 35.6%; in the assay on K-562 leukemia it was 27.6%; in the assay with MALME-3M melanoma, 23%. In addition, the growth is 56% with MDA-MB-231 breast; 40% in the assay on RXF 393 renal; 38.9% in the assay on SF-268 CNS; 33.3% with SF-295 CNS; 23.8% in the assay on SF-539 CNS; 79.9% in the assay on UACC-257 melanoma. In addition, the growth in the assay on M14 melanoma is 10.9%.

For the compound `C/C(=N/NC(=S)Nc1ccccc1)c1nc2ccc(Cl)cc2[nH]1`, the growth with NCI-H23 lung is -45.3% (active); with NCI-H226 lung, -42.4% (active); in the assay with HOP-62 NSCLC, -97.1% (active); with NCI-H460 lung, -66.6% (active); in the assay with NCI-H522 lung it was -93.4% (active); in the assay with A549/ATCC NSCLC, -10.9% (active). Besides, the growth was -47.6% (active) in the assay with 786-0 renal; -89.3% (active) in the assay on COLO 205 colon; -99.1% (active) in the assay on DU-145 prostate; -9.4% (active) with K-562 leukemia; -74% (active) with MALME-3M melanoma; -21.4% (active) with MDA-MB-231 breast. Moreover, the growth in the assay with RXF 393 renal is -91.5% (active); in the assay on SF-268 CNS it was -89.6% (active); in the assay with SF-295 CNS, -58.6% (active); in the assay on SF-539 CNS, -72.1% (active); in the assay on UACC-257 melanoma, -94.9% (active).

Consider `Brc1cccc(-c2cc(-c3ccc4c(c3)OCCCO4)[nH]n2)c1`, for which the growth is 66.2% [25 µM] in the assay on NCI-H23 lung; 72% [25 µM] in the assay on NCI-H226 lung; 53% [25 µM] with HOP-62 NSCLC; 16% [25 µM] with NCI-H460 lung; 56.8% [25 µM] with HOP-92 NSCLC; 2.15% [25 µM] (active) in the assay on NCI-H522 lung. In addition, the growth in the assay on A549/ATCC NSCLC is 44.4% [25 µM]; with 786-0 renal, 85.2% [25 µM]; with COLO 205 colon, 36.3% [25 µM]; with DU-145 prostate, 69.3% [25 µM]; in the assay with K-562 leukemia, 17.4% [25 µM]; with MALME-3M melanoma, 52.9% [25 µM]. Moreover, the growth with MDA-MB-231 breast was 49.4% [25 µM]; in the assay on RXF 393 renal it was 82.4% [25 µM]; with SF-268 CNS, 68.8% [25 µM]; in the assay with SF-295 CNS, 62.3% [25 µM]; with SF-539 CNS, 77.1% [25 µM]; with UACC-257 melanoma it was 96.7% [25 µM]. The growth in the assay on M14 melanoma is 49.6% [25 µM].

The values are drawn from PubChem BioAssay (NCI).
